These results are taken from PubChem BioAssay (NCI).

Compounds without any hit were thinned out: in the full panel of roughly 83,000, 20% have a hit.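 In brief: 96-well plates, 48 h treatment, single concentration, percent growth endpoint.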 Values without a mark were called inactive. Calls of active or inactive are those of the source.

The test system of the test is SK-OV-3 ovarian. The test can be described thus: NCI-60 one-dose screen, 48 h (100 = growth as untreated, 0 = no growth, -100 = all killed). Particulars: 10 µM unless noted. As to the method:
Growth inhibition of the SK-OV-3 human tumor cell line is measured as a screen for anti-cancer activity. Cells are grown in 96 well plates and exposed to the test compound for 48 hours. Compounds are tested at a single concentration, which is 10^-5 M for most compounds. The reported endpoint is percent growth (GI% or GIPRCNT), where numbers from 0 - 100% represent growth inhibition, and numbers from -100% - 0 represent cell death. For example, a value of 40 represents 60% growth inhibition. A value of 0 means no net growth occurred over the course of the experiment. A value of -40 indicates 40% of cells at the beginning of the experiment died by the end of the experiment. A value of -100 means all cells are dead at the end of the experiment.
NCI-60 Human Tumor Cell Lines Screen was performed using the standard one-dose NCI protocol, which is described in more detail at https://dtp.cancer.gov/discovery_development/nci-60/default.htm.
Compounds with GIPRCNT values below 10 were considered active. Activity score was based on GIPRCNT using the following formula: […]
Score is 0 for GIPRCNT values of 100 or above, 50 for GIPRCNT values of 0, and 100 for GIPRCNT values of -100.
Regarding `CCN(CC)c1ccc(/C=C\c2cc(C)c3cc(C)ccc3n2)cc1`, the growth was 40.1%.
Under `CC1(C)CC2=C3C=C[C@@H]4[C@@]5(C)CC[C@H](O)C(C)(C)[C@@H]5CC[C@@]4(C)[C@]3(C)CC[C@@]2(C(=O)O)CC1=O` stands 75.9%; under `Clc1ccc(-c2cn3ccsc3n2)c(Cl)c1Cl`, 118%; under `COc1cc(/C=C2\C(=O)N(c3c(Cl)cccc3Cl)c3ccccc32)cc(OC)c1OCCCCCCn1c2ccccc2c(=O)c2ccccc21`, 110%.
Under `CCC(C)Nc1ccc(NC(C)CC)cc1` (stereo not given) stands 98.4%; under `O=C1CCC(C(=O)NN(c2ccccc2)c2ccccc2)N1` (stereo not given), 96.6%; under `Cc1cc(C)c(-c2c(O)c(Br)c(-c3c(C)cc(C)c(Br)c3C)c(O)c2Br)c(C)c1Br`, 46.7%.
Under `O=C1Nc2ccccc2C2c3cccn3-c3ccccc3N12` (stereo not given) stands 84.6%; under `CCOC(=O)C/C(=N\Nc1cc(=O)[nH]c2ccc(Cl)cc12)C(=O)OCC`, 123%; under `CC(C)CSc1oc(-c2ccccc2)nc1S(=O)(=O)c1ccccc1`, 87%.
For `S=c1ssnc1-c1cccs1`, the growth is 98.4%.
For `COc1ccc(-c2oc(=O)ccc2-c2cc(OC)c(OC)c(OC)c2)cc1O`, the growth was 28.3%.
Turning to `C[C@@H](CO)[C@@H]1CC[C@]2(C(=O)N3CCN(C)CC3)CC[C@]3(C)[C@H](CC[C@@H]4[C@@]5(C)CC[C@H](O)C(C)(C)[C@@H]5CC[C@]43C)[C@@H]12`, the growth is 108%.
Turning to `O=C1c2cccnc2C(=O)c2c1c(C(=O)OCCCN1CCCCC1)c1ccccn21`, the growth was -40.6% (active).
Take `Cc1cc(C(=O)Nc2cc(Nc3ncccc3-c3ncnc4nc[nH]c34)ccc2F)cc(C(F)(F)F)c1`: the growth is 87.2%.
Under `NS(=O)(=O)c1ccc(N/C=C/C(=O)c2cc3ccccc3oc2=O)cc1` stands 83.4%.
Under `CNCc1cccc2c1OCCOCCN(C)C(=O)CN(C)S(=O)(=O)c1ccc(cc1)-c1cnc(N)c(n1)C(=O)N2` stands 8.28% (active); under `NNC(=S)N/N=C/c1ccccn1`, 24.3%.
Turning to `CCC/C(=N\NC(N)=O)C(OC)OC`, the growth is 116%.
`Cn1cccc1/C=C1\C(=O)Nc2ccccc21`: the growth is 94.4%.
For the compound `Cn1cc(-c2nonc2-c2c[nH]c3ccccc23)c2ccccc21`, the growth is 18.9%.
Under `O=C(/C=C/C12c3ccccc3C(c3ccccc31)C1C(=O)NC(=O)C12)c1ccc(F)cc1` (stereo not given) stands -1.75% (active); under `COCC[C@H]1CCC/C=C/[C@@H]2C[C@H](O)C[C@H]2[C@H](O)/C=C/C(=O)O1`, 33.6%; under `O=C(CCCCCCCCC(=O)N/N=C\c1cc(Cl)ccc1O)N/N=C\c1cc(Cl)ccc1O`, 41.1%.
As for `COc1ccc(NC(=O)c2cccc(C3CCc4c(cc(OC)c(OC)c4OC)O3)c2)cc1` (stereo not given), the growth is 26.8%.
Regarding `C#CCn1cnc2c(Nc3cccc(NC(=O)CCl)c3)ncnc21`, the growth was 49.6%.
Under `CCCCCCC(=O)Nc1ncc(Cc2ccc(C)cc2)s1` stands 31.8%.
As for `O=C1OCC2=C1C(c1cccc(C(F)(F)F)c1)c1cc3c(cc1N2CCO)OCO3` (stereo not given), the growth is 27.9%.
In the case of `CCCCCCCC/C=C\CCCCCCCCOc1ccc(CC(=O)NCC[N+](C)(C)C)cc1`, the growth was 93.6%.
On to `CC1(C)CC[C@]2(C(=O)O)CC[C@]3(C)C(=CC[C@@H]4[C@@]5(C)C[C@@H](Cc6cn([C@@H]7O[C@H](CO)[C@@H](O)[C@H](O)[C@H]7O)nn6)[C@H](O)C(C)(C)[C@@H]5CC[C@]43C)[C@@H]2C1`, for which the growth was 89%.
Under `COc1ccc2c(c1)c(-c1nonc1-c1cn(C)c3ccc(OC)cc13)cn2C` stands 48.2%; under `N=C(N)c1ccc(-c2ccc(-c3ccc(Cl)cc3Cl)s2)cc1F`, 74.9%; under `CCc1cccc(Sc2cc(C(=O)N3Cc4ccc(OCCN(C)C)cc4C3)ccc2O)c1`, 37.7%.
Under `CC1(C)O[C@H]2OC3CCC(=O)CC3(O)[C@H]2O1` (stereo not given in full) stands 94.9%.
Under `COc1cccc(NC(=O)c2cccc(C3CCc4c(cc(OC)c(OC)c4OC)O3)c2)c1` (stereo not given) stands 71.7%.
Consider `Cn1cc(-c2nonc2-c2c[nH]c3ccc(F)cc23)c2cc(Br)ccc21`, for which the growth was 64.4%.
As for `C#Cc1cccc(Oc2ccc(NC(=O)CCl)cc2)c1`, the growth was 98.9% [8.25 µM].
For `Nc1c(C(=O)Nc2ccccn2)sc2nc3c(cc12)C(O)CCC3` (stereo not given), the growth was 17.4%.
As for `O=C1CC2C=CCN2C=C1NC(=O)C1CCCCC1` (stereo not given), the growth was 111%.
For `CCOC(=O)c1cn2ncnc(Oc3ccc(NC(=O)NC4CC4)c(F)c3)c2c1C`, the growth is 111%.
